Measurements from the supplement of paper PMC11732987, “Enantioselective OTUD7B fragment discovery through chemoproteomics screening and high-throughput optimisation” (Communications Chemistry, 2025).

Tests used:
Assay in all cases: log2 ratio of Biotin-Ahx-Ub-VS probe labelling (fragment/DMSO); higher = less target engagement (more negative = stronger competition), active = hit call of the paper (q ≤ 0.05, log2 ratio ≤ -1)
Conditions in all cases: compound concentration: 200 uM; treatment time: 3 h
USP9X = USP9X (UniProt Q93008)
USP9X, sequence (Q93008 whole entry, the tested form may be a part): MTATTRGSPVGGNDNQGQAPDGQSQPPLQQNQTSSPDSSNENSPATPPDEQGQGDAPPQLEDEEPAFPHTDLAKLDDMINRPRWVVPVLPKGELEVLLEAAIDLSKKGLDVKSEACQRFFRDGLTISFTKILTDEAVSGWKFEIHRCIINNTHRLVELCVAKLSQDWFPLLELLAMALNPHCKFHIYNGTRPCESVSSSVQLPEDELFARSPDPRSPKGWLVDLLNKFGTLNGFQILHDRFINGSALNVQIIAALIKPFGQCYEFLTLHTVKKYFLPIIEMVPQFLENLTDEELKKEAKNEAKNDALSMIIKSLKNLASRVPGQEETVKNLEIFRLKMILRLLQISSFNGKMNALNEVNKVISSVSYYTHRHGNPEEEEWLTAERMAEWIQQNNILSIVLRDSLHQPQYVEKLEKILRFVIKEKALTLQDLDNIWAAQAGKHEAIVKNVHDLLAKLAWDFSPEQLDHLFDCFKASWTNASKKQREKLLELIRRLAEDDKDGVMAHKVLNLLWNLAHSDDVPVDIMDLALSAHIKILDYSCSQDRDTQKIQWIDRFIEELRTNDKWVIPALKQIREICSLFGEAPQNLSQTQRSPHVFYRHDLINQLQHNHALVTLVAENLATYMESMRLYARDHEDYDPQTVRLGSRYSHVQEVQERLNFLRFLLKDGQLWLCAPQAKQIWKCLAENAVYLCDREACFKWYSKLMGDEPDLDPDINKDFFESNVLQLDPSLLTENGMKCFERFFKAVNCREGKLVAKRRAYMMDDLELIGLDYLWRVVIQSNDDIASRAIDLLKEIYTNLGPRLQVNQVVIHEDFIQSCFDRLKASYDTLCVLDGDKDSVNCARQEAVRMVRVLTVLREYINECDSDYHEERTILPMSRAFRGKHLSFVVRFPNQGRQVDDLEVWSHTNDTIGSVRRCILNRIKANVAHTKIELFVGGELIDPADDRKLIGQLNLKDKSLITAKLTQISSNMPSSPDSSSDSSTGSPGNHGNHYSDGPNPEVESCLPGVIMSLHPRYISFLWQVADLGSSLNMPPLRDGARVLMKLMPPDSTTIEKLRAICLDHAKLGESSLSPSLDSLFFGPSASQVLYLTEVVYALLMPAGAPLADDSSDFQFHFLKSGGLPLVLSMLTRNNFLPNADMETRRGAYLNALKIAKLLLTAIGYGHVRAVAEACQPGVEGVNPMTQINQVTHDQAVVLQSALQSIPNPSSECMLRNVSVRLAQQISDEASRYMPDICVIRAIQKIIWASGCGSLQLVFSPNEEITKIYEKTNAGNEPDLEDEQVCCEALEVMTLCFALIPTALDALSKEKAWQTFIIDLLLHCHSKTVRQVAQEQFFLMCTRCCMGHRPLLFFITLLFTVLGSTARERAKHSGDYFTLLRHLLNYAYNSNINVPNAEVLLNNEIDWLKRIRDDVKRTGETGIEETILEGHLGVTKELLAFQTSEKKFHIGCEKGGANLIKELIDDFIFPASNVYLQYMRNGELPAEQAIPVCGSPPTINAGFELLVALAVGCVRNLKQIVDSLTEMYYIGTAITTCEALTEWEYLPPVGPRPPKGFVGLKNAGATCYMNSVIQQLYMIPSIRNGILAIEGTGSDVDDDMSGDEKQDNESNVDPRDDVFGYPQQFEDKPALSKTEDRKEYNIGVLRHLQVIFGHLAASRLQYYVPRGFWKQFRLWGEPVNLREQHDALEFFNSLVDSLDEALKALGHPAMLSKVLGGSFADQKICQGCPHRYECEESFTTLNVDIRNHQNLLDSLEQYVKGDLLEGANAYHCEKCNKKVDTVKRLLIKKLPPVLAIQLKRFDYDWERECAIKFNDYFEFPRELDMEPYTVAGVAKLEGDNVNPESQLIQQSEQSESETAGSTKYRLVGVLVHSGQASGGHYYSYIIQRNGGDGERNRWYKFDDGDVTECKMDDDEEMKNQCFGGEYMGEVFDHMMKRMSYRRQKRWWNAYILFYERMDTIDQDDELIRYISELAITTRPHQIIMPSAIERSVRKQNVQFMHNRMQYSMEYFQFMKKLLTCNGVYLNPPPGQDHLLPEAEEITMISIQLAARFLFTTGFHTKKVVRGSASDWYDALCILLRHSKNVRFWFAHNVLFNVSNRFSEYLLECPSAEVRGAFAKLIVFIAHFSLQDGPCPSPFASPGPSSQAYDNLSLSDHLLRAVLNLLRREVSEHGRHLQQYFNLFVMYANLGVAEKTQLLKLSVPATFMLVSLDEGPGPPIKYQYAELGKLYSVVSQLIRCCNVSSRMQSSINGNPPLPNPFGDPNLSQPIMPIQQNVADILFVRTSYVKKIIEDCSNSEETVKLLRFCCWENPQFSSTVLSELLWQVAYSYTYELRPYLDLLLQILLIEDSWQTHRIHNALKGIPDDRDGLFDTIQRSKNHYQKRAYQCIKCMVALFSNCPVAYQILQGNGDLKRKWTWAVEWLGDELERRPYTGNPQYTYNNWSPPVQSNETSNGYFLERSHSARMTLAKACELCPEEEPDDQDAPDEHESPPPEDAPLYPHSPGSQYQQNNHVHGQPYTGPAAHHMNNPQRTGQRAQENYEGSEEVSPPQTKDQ
Method in brief: (§1)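 In triplicate, 495 µg of HEK293T lysate per sample was incubated with fragment at 200 µM or vehicle for 3 h. Biotin-Ahx-Ub-VS was then added to 0.5 µM final for 1 h, and labelled DUBs were captured with NeutrAvidin, digested with LysC and trypsin, and measured by diaPASEF LC-MS/MS. Data are average log2 fragment/vehicle ratios by unpaired t-test from global-median-normalised Spectronaut label-free quantities, restricted to proteins with ≥2 unique peptides.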

UniProt O00487 = biological target: UniProt O00487
UniProt O00487, sequence (O00487 whole entry): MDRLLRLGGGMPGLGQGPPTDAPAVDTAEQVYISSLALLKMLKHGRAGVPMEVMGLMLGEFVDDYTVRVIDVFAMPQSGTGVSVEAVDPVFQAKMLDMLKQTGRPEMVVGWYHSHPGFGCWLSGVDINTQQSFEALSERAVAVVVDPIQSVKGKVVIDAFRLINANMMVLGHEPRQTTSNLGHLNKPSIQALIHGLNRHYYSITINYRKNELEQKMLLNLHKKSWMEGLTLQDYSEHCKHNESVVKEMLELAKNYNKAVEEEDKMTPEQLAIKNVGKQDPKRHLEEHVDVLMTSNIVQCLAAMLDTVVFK
Method in brief: as §1

UniProt O00507 = biological target: UniProt O00507
Method in brief: as §1

UniProt P51784 = biological target: UniProt P51784
UniProt P51784, sequence (P51784 whole entry): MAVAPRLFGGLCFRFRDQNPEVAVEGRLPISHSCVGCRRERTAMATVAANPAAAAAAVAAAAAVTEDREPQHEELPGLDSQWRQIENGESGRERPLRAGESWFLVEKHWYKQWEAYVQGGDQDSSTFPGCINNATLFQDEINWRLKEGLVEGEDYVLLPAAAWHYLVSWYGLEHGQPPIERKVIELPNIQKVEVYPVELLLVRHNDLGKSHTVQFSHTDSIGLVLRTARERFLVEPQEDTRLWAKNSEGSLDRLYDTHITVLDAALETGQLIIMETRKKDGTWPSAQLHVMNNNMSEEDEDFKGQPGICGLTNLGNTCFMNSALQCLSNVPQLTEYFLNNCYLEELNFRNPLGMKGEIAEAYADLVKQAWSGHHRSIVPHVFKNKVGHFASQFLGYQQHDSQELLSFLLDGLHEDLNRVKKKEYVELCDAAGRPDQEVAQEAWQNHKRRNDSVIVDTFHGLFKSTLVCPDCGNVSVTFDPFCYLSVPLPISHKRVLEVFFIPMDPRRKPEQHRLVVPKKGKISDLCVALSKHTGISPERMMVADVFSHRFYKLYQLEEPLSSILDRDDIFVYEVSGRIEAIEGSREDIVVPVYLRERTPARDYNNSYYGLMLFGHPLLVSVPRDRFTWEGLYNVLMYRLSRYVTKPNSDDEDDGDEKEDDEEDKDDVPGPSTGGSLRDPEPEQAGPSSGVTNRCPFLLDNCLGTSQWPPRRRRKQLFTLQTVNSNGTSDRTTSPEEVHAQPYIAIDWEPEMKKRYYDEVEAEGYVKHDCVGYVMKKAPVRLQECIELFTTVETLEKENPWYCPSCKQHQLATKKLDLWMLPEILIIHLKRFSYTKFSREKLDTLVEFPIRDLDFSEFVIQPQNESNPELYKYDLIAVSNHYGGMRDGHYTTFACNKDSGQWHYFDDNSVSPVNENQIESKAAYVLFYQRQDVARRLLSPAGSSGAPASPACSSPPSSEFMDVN
Method in brief: as §1

UniProt Q5T2D3 = biological target: T1, UniProt Q5T2D3
T1 sequence (whole entry): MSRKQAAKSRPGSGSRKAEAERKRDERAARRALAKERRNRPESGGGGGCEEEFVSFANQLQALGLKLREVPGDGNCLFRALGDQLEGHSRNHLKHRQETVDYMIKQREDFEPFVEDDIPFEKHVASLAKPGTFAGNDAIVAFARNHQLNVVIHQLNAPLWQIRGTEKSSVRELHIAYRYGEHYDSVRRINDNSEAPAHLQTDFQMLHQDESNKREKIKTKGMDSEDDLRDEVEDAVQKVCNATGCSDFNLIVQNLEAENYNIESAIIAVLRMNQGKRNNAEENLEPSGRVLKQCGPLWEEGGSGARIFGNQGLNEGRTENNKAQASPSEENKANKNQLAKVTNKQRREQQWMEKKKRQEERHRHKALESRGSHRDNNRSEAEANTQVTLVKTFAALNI
Method in brief: as §1

UniProt Q8TE49 = biological target: T2, UniProt Q8TE49
T2 sequence (whole entry): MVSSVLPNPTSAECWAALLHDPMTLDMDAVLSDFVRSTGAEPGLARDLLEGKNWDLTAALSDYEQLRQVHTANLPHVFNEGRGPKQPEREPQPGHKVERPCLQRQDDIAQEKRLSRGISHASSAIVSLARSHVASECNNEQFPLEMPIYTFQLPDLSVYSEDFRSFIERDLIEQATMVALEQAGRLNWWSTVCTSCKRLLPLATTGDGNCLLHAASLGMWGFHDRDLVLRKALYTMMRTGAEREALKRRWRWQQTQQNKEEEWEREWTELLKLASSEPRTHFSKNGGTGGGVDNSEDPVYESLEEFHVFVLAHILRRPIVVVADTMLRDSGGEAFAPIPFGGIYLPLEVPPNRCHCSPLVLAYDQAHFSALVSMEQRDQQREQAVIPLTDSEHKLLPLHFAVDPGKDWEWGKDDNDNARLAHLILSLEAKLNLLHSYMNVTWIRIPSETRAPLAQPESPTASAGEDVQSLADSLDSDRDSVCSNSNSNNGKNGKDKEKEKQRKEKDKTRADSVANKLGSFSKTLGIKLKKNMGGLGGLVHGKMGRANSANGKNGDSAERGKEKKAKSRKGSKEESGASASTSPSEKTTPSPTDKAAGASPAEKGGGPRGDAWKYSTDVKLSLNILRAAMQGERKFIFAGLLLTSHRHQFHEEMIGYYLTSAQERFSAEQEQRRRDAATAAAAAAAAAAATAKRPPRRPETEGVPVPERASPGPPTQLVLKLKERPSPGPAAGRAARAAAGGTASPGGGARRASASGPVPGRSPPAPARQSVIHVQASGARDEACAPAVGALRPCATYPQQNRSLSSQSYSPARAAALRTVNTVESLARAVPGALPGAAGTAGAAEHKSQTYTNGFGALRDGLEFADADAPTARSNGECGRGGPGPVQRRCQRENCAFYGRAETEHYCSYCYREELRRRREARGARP
Method in brief: as §1

UniProt Q9P2H5 = biological target: T3, UniProt Q9P2H5
T3 sequence (whole entry): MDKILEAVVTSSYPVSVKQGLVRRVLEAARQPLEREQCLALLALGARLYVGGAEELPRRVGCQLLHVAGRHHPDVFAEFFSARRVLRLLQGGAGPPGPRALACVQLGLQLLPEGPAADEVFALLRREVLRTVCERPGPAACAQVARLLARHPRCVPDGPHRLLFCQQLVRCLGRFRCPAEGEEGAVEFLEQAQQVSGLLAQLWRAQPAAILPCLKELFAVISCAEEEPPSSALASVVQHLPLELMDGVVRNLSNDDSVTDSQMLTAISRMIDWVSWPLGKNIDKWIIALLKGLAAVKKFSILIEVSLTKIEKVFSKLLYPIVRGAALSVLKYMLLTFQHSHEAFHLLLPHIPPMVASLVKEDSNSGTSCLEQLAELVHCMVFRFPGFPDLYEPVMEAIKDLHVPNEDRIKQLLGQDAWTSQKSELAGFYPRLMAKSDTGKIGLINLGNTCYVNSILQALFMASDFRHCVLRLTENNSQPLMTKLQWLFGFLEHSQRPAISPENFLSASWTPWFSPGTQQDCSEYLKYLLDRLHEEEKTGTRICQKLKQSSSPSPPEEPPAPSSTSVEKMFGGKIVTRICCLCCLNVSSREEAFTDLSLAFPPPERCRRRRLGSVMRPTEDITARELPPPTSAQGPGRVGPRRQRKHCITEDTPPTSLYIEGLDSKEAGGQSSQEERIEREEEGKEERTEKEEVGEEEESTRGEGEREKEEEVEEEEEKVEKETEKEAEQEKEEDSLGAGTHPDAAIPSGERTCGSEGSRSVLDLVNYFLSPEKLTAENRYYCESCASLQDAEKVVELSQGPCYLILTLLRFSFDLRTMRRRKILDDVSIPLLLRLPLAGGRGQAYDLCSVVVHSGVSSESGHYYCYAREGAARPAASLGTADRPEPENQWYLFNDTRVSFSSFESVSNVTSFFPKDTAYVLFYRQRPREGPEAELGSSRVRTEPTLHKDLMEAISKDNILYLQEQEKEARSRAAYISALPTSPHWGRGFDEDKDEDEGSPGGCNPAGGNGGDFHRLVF
Method in brief: as §1

UniProt Q9UGI0 = biological target: T4, UniProt Q9UGI0
T4 sequence (whole entry): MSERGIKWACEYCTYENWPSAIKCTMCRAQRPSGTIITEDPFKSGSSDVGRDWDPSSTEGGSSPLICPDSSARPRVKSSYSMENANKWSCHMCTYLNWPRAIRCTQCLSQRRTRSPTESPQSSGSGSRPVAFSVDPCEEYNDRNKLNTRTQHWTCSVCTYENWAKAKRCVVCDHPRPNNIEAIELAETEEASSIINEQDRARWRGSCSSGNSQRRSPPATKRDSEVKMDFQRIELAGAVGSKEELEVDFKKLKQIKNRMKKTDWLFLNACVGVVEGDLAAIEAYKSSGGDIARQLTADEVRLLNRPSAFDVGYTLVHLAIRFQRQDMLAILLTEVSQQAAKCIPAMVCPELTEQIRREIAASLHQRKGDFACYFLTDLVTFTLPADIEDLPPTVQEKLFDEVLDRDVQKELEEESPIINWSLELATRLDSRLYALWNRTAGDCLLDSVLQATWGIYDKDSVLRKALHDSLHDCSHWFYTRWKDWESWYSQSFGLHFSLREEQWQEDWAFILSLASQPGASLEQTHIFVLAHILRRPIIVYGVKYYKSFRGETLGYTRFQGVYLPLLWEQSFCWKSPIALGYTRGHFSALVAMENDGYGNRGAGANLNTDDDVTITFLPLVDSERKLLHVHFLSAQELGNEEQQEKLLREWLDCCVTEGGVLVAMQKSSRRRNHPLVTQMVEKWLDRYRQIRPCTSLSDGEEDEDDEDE
Method in brief: as §1

YOD1 = biological target: T5, YOD1 (UniProt Q5VVQ6)
T5 sequence (whole entry): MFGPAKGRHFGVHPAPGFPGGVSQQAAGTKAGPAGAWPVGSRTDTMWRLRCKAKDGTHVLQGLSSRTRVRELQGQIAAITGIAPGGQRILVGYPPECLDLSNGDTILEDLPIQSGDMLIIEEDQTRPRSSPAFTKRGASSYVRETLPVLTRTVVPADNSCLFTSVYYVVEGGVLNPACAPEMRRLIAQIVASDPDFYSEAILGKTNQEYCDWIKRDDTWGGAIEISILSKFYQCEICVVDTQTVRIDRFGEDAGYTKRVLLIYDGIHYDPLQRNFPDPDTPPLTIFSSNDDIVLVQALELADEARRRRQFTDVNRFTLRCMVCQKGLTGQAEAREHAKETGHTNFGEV
Method in brief: as §1

Measured: log2 ratio of Biotin-Ahx-Ub-VS probe labelling

Cc1nc(CC2CCN(C(=O)CCl)CC2)no1
inactive: USP9X -0.815 | UniProt O00487 -0.084 | UniProt O00507 -0.771 | UniProt P51784 -0.658 | UniProt Q5T2D3 -0.786 | UniProt Q9P2H5 -0.59 | UniProt Q9UGI0 -0.834 | YOD1 -0.679
active: UniProt Q8TE49 -1.04
